Screening results from PubChem BioAssay.
KLK7 zymogen act: proKLK7 zymogen activators, primary screen, biochemical, fluorescence intensity. Kallikrein-7 (Homo sapiens), P49862. purified proKLK7, EDANS-DABCYL substrate fluorescence; 100% is mature enzyme control, 0% vehicle. activation, % at 7 µM. actives 0.9% (n = 370,000). AID 652039, 2013;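 active = activation above the mean of all tested compounds plus 3 SD, computed per campaign excluding outliers beyond control limits, cut at about 13% in these data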
ADAM17 inh: ADAM17 inhibitors, primary screen, biochemical, QFRET. Disintegrin and metalloproteinase domain-containing protein 17 (Homo sapiens), P78536. actives 0.83% (n = 370,000). inhibition, % at 6.95 µM. recombinant ADAM17, EDANS/DABCYL FRET peptide cleavage;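 active = inhibition above the mean of compounds lying between control limits plus 3 SD, set per campaign, cut at about 8.5% in these data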
Target sequence (P78536 215-824 limits assumed): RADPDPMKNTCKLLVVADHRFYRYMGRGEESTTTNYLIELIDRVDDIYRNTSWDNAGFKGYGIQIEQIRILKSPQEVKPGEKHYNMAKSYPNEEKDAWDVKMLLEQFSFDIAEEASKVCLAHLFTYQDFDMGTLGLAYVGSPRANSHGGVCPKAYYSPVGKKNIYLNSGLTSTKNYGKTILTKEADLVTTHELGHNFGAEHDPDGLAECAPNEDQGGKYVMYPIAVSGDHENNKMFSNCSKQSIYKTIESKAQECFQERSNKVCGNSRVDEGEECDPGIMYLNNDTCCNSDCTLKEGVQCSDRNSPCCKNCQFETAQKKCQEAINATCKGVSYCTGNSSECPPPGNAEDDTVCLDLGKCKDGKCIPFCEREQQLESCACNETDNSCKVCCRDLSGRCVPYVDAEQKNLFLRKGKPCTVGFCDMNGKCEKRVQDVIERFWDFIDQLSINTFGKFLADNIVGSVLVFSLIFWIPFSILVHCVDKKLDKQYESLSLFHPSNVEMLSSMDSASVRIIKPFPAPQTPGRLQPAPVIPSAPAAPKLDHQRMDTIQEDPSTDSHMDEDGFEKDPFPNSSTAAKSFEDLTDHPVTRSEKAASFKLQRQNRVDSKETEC
ADAM10 inh: human ADAM10 inhibitors, primary screen, biochemical, QFRET, HTS; Disintegrin and metalloproteinase domain-containing protein 10 (Homo sapiens), O14672; recombinant ADAM10, EDANS/DABCYL FRET peptide cleavage, 3 h; inhibition, % at 7 µM; actives 0.62% (n = 370,000);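 active = inhibition above a per-campaign cutoff equal to the mean of compounds falling between control-based bounds plus 3 SD, cut at about 20% in these data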
PLC-beta3 inh: human PLC-beta3 inhibitors, primary screen, biochemical, fluorescence; actives 0.18% (n = 370,000); AID 720704, 2013; Purified PLC-beta3, fluorogenic substrate; inhibition, % at 12.2 µM; in the data active = inhibition above about 11%
PLC-gamma1 inh: PLC-gamma1 enzyme inhibitors, primary screen, biochemical, fluorescence, purified enzyme; actives 0.84% (n = 370,000); fluorogenic substrate; 1-phosphatidylinositol 4,5-bisphosphate phosphodiesterase gamma-1 (Homo sapiens), P19174; inhibition, % at 12.2 µM; in the data active = inhibition above about 9.5%
KLK7 act conf: proKLK7 zymogen activators, confirmation, biochemical, fluorescence intensity, triplicate; shares compounds with KLK7 zymogen act; purified proKLK7, EDANS-DABCYL substrate fluorescence; scaled: vehicle 0, mature enzyme 100; activation, % at 7 µM; actives 68% (n = 3,200);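 active = activation, as change over the incubation, above the mean of all tested compounds plus 3 SD, cut at about 13% in these data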
EDANS interfere: EDANS-DABCYL substrate optical interference, artefact control for kallikrein-7 zymogen activator project, biochemical, fluorescence intensity, high throughput. shares compounds with KLK7 zymogen act. no enzyme, 4 h; solvent 0%, active enzyme control 100%. activation, % at 7 µM. actives 80% (n = 3,200). AID 686952, 2013;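 active = activation above the all-compound mean plus 3 SD, ignoring values outside control-based bounds, cut at about 4.8% in these data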;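 note: value is the 4 h activation minus the activation read at time zero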
Numbers stand for hits. Only some compounds are listed: those with a hit (about 2.9% of all), similar ones and a draw of the others.

Screening CC(C)(C)S(=O)N1C[C@H]2CC(=O)C(CCO)=C2[C@@H]1CCO (stereo not given in full) returned KLK7 zymogen act inactive, ADAM17 inh inactive, ADAM10 inh inactive, PLC-beta3 inh inactive and PLC-gamma1 inh inactive.
CCC1CCc2c(sc(NC(=O)c3ccco3)c2C(N)=O)C1 (stereo not given) was read as KLK7 zymogen act 91, ADAM17 inh inactive, ADAM10 inh inactive, PLC-beta3 inh inactive, PLC-gamma1 inh inactive, KLK7 act conf inactive and EDANS interfere inactive.
Screening Cc1ccc(NC(=O)CC2SC(=O)N(c3ccccc3)C2=O)cc1 (stereo not given) returned KLK7 zymogen act inactive, ADAM17 inh inactive, ADAM10 inh inactive, PLC-beta3 inh inactive and PLC-gamma1 inh inactive.
For O=C(O)CCCC(=O)N1CCN(c2nc(-c3ccccc3)c3ccccc3n2)CC1 the results were KLK7 zymogen act 16.0, ADAM17 inh inactive, ADAM10 inh inactive, PLC-beta3 inh inactive, PLC-gamma1 inh inactive, KLK7 act conf inactive and EDANS interfere 8.0.
`CCc1cc(=O)oc2c3c(cc(OCC(=O)NCCCC(=O)O)c12)OC(C)(C)CC3` gave KLK7 zymogen act 29, ADAM17 inh inactive, ADAM10 inh inactive, PLC-beta3 inh inactive, PLC-gamma1 inh inactive, KLK7 act conf 65 and EDANS interfere 65.
Screening CCCCc1cc(=O)oc2c(CN3CCCC3)c(O)c(Cl)cc12 returned KLK7 zymogen act 63, ADAM17 inh inactive, ADAM10 inh inactive, PLC-beta3 inh inactive, PLC-gamma1 inh inactive, KLK7 act conf 71 and EDANS interfere 82.
Screening COc1ccc(-c2cc(C(=O)N3CCOCC3)c3cc(C)ccc3n2)cc1 returned KLK7 zymogen act 64.5, ADAM17 inh inactive, ADAM10 inh inactive, PLC-beta3 inh inactive, PLC-gamma1 inh inactive, KLK7 act conf 15.1 and EDANS interfere 21.4.
For Cc1ccc2nc(N3CCN(C(=O)CCC(=O)O)CC3)nc(-c3ccccc3)c2c1 the results were KLK7 zymogen act 27.5, ADAM17 inh inactive, ADAM10 inh inactive, PLC-beta3 inh inactive, PLC-gamma1 inh inactive, KLK7 act conf inactive and EDANS interfere inactive.
For COc1cc2c(cc1OC)C(C1(O)CCCCC1)NCC2 (stereo not given) the results were KLK7 zymogen act 21, ADAM17 inh inactive, ADAM10 inh inactive, PLC-beta3 inh inactive, PLC-gamma1 inh inactive, KLK7 act conf 14 and EDANS interfere 14.
Screening Nc1nc(OCc2ccccc2)c2[nH]cnc2n1 returned KLK7 zymogen act inactive, ADAM17 inh inactive, ADAM10 inh inactive, PLC-beta3 inh inactive and PLC-gamma1 inh inactive.
Screening CCN(CC)C(=O)O[C@H]1CC[C@@]23CCCN2C(=O)CCC[C@H]3C1 returned ADAM17 inh inactive, ADAM10 inh inactive, PLC-beta3 inh inactive and PLC-gamma1 inh inactive.
For COC(=O)[C@@]12C[C@@H](CC(=O)NCCCCc3ccccc3)C(=O)N(Cc3cccc4ccccc34)C1=CCC(C)(C)C2 the results were KLK7 zymogen act inactive, ADAM17 inh inactive, ADAM10 inh inactive, PLC-beta3 inh inactive and PLC-gamma1 inh inactive.
COc1cc2c(cc1OC)C(Cc1ccc(O)cc1)NCC2 (stereo not given) was read as KLK7 zymogen act inactive, ADAM17 inh inactive, ADAM10 inh inactive, PLC-beta3 inh inactive and PLC-gamma1 inh inactive.
Screening Cc1nn(-c2ccccc2)c2sc(C(=O)OC3CCOC3=O)cc12 (stereo not given) returned KLK7 zymogen act 20, ADAM17 inh inactive, ADAM10 inh inactive, PLC-beta3 inh inactive, PLC-gamma1 inh inactive, KLK7 act conf inactive and EDANS interfere 13.
Screening COc1cccc(CNc2ncc(Br)cc2Br)c1O returned KLK7 zymogen act inactive, ADAM17 inh inactive, ADAM10 inh inactive, PLC-beta3 inh inactive and PLC-gamma1 inh inactive.
For Cc1cc(C)c2oc(=O)cc(CN3CCCCC3)c2c1 the results were KLK7 zymogen act inactive, ADAM17 inh inactive, ADAM10 inh inactive, PLC-beta3 inh inactive and PLC-gamma1 inh inactive.
Screening CCOC(=O)N1CCC(n2c(SCC(=O)NCc3ccccc3)nc3ccccc3c2=O)CC1 returned KLK7 zymogen act inactive, ADAM17 inh inactive, ADAM10 inh inactive, PLC-beta3 inh inactive and PLC-gamma1 inh inactive.
Screening CCOC(=O)c1c(C)[nH]c(C)c1S(=O)(=O)NCCc1ccc(SC)cc1 returned KLK7 zymogen act inactive, ADAM17 inh inactive, ADAM10 inh inactive, PLC-beta3 inh inactive and PLC-gamma1 inh inactive.
CC(C)C1Oc2cc3oc(=O)ccc3cc2C1=O (stereo not given) was read as KLK7 zymogen act 35.1, ADAM17 inh inactive, ADAM10 inh inactive, PLC-beta3 inh inactive, PLC-gamma1 inh inactive, KLK7 act conf 29.0 and EDANS interfere 27.1.
CCc1nnc(NC(=O)CSc2nc(C)cc(C)c2C#N)s1 was read as KLK7 zymogen act 13.7, ADAM17 inh inactive, ADAM10 inh inactive, PLC-beta3 inh inactive, PLC-gamma1 inh inactive, KLK7 act conf 81.9 and EDANS interfere 80.1.
Cc1ccc(-n2c(SCC(=O)NN=Cc3c[nH]c4ccccc34)nnc2-c2ccccc2)cc1 was read as KLK7 zymogen act inactive, ADAM17 inh inactive, ADAM10 inh inactive, PLC-beta3 inh inactive and PLC-gamma1 inh inactive.
`COc1ccccc1Oc1c(C)oc2c(CN3CCOCC3)c(O)ccc2c1=O` gave KLK7 zymogen act 189, ADAM17 inh inactive, ADAM10 inh inactive, PLC-beta3 inh inactive, PLC-gamma1 inh inactive, KLK7 act conf 42 and EDANS interfere 49.
For CCO[C@@H]1OC(C(=O)O)=C[C@H](c2cn(C(C)=O)c3ccccc23)[C@H]1CCCO the results were KLK7 zymogen act inactive, ADAM17 inh inactive, ADAM10 inh inactive, PLC-beta3 inh inactive and PLC-gamma1 inh inactive.
Screening O=C(CSc1nnc(-c2ccccc2)n1-c1ccc(Cl)cc1)N/N=C/c1ccccc1C(=O)O returned KLK7 zymogen act inactive, ADAM17 inh inactive, ADAM10 inh inactive, PLC-beta3 inh inactive and PLC-gamma1 inh inactive.
